Source: PubChem BioAssay
KB-V1 cytotox: kills drug-selected multidrug resistant KB-V1 cells; Potency, µM (top dose mostly 46.1 µM), most hits filed as cytotoxic; actives 3.4% (n = 400,000); KB-V1 MDR cells viability, CellTiter-Glo, 72 h; AID 1347076; also: % is scaled to controls: 0 for no effect and ±100 for the full control effect; nearly all actives have a fitted effect of over 60% in size
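Drug-selected KB-V1 cells, grown in DMEM lacking phenol red with 10% FBS, receive compound titrations; after three days at 37 degrees C, surviving cell ATP is quantified by CellTiter-Glo luminescence and responses normalized and curve-fitted.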
HT1080-NT tox: kills 2HG-producing HT-1080-NT fibrosarcoma cells | HT-1080-NT fibrosarcoma viability, CellTiter-Glo ATP luminescence, 48 h | Potency, µM (series often up to 46.1 µM), inactives show at the top dose activity, negative = less viability, hits mostly cytotoxic | actives 1.6% (n = 360,000);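 also: NT is the 2HG producing partner of a matched IDH1 knockdown line; 0% = DMSO-treated cells and -100% = media-only wells without cells; nearly all actives have a fitted effect of over 55% in size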
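Viability by CellTiter-Glo luminescence after 48 h compound exposure at 37C of HT-1080-NT cells (750/well, RPMI, 5% FBS). % activity scaled between DMSO wells and medium-only wells, then curve-fitted and categorized by curve class.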
KB-3-1 tox: kills parental KB-3-1 adenocarcinoma cells; KB-3-1 viability, CellTiter-Glo ATP luminescence, 72 h; Potency, µM (doses to about 46.1 µM), most hits filed as cytotoxic; actives 1.4% (n = 400,000); AID 1347075; also: % is scaled to controls: 0 for no effect and ±100 for the full control effect; nearly all actives have a fitted effect of over 60% in size
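Luminescent ATP read-out (CellTiter-Glo) measures survival of drug-naive KB-3-1 cells after 72 h compound exposure at 37 °C. Titration series was screened from lowest to highest concentration, with DMSO vehicle plates as background controls.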
SW480 rereplic: DNA re-replication induction in SW480 cells. SW480 DNA re-replication, Hoechst DNA content imaging, 48 h. Potency, µM (highest dose often 46.1 µM), without a hit: at the highest dose re-replication activation, most hits filed as activators. actives 1.8% (n = 340,000); also: % of control where 0% means no effect; nearly all actives have a fitted effect of over 55% in size
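Image-based read-out: total Hoechst fluorescence of nuclei (405 nm excitation, 500-530 nm emission), with hits raising the fraction of high-intensity nuclei. SW480 colon cells incubated 48 hr with compounds at 37 C.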
MCF10A rereplic: DNA re-replication induction in MCF 10a cells | MCF 10A DNA re-replication, Hoechst nuclear intensity, 48 h | Potency, µM (series often up to 46.1 µM), for inactives: at the highest dose activity, positive = re-replication, actives largely listed as activators | actives 2.9% (n = 350,000) | AID 624296; also: % of control where 0% means no effect; nearly all actives have a fitted effect of over 50% in size
HT1080 IDH1KD tx: kills HT-1080 cells with IDH1 knockdown. HT-1080 IDH1 knockdown viability, ATP luminescence, 48 h. Potency, µM (top dose mostly 46.1 µM), for inactives: at the highest dose activity, negative = toxicity, most hits filed as cytotoxic. actives 2% (n = 360,000);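 also: 0% = DMSO wells and -100% = cell-free medium wells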
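Assay cells: HT-1080 with IDH1 knockdown, 750 per well, RPMI/5% FBS. Exposure: 48 h at 37 °C following 2 h pre-incubation. Read: CellTiter-Glo luminescence; fitted concentration-response, curve class assigned.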
Starred values were filed as active, the others as inactive; i = inactive; ? = inconclusive; nt = no result shown; [ ] = dose if it differs, or a comment. Hits are enriched below; roughly 8% of the tested compounds scored in any of these assays. Calls follow the shape of the dose curve; as a rule, active = well fitted curve in the direction sought with a large enough effect; inconclusive = small, poorly fitted or top-dose-only effect, or another doubt; inactive = no such curve, though single readings can be large; an effect the other way counts as inactive or inconclusive. Potency is read from the fitted curve at half-maximal effect.

SMILES	KB-V1 cytotox	HT1080-NT tox	KB-3-1 tox	SW480 rereplic	MCF10A rereplic	HT1080 IDH1KD tx
Cc1csc2nc(COc3ccccc3NC(=O)c3ccccc3Cl)cc(=O)n12	?	nt	i	nt	nt	nt
CCOCCCn1c(SCC(=O)NCc2ccccc2)nc2c(sc3ccccc32)c1=O	i	nt	i	nt	nt	nt
Cc1ccc2nc3nc(NCC4CCCO4)c(C(=O)NC4CCCC4)cc3c(=O)n2c1 (stereo not given)	i	-1%	i	15%	2.6µM*	4%
O=S(=O)(Nc1cccnc1Cl)c1ccc(F)cc1	i	6%	i	-10%	-3%	2%
N#C/C(=C(/O)CCl)c1nc2c(s1)CCc1ccccc1-2	15µM*	?	4.1µM*	?	13µM*	?
CCOc1ccc(NC(=O)c2nn(C)c3c2CS(=O)(=O)c2ccccc2-3)cc1	i	nt	i	nt	nt	nt
CCCc1nnc(NC(=O)c2nc(S(=O)(=O)Cc3ccc(C)cc3)ncc2Cl)s1	i	-24%	?	8.2µM*	3.7µM*	?
COc1ccc(NS(=O)(=O)c2cc(NC(=O)c3ccco3)ccc2N2CCCCC2)cc1	i	-25%	21µM*	?	?	?
O=C(CSc1nc(C(F)(F)F)cc(=O)[nH]1)N1CCC(Cc2ccccc2)CC1	i	-10%	i	?	14%	-9%
Cc1ccc(S(=O)(=O)CCC(=O)NCCN2C(=O)S/C(=C\c3ccccc3)C2=O)cc1	12µM*	-8%	i	-22%	?	-12%
COc1cccc(NC(=O)CN(C)C(=O)CC2Sc3ccccc3NC2=O)c1 (stereo not given)	23µM*	3%	i	3%	2%	-11%
CCCCCNC(=O)C1CCC(Cn2c(=O)c3sccc3n(CC)c2=O)CC1 (stereo not given)	i	nt	i	nt	nt	nt
Cc1ccc(C)c2c1CCC(=Cc1ccccc1[N+](=O)[O-])C2=O	i	2%	i	nt	nt	0%
CSC1=NSC2=NC(=O)/C(=C\c3cccs3)C(=N)N12	4.6µM*	-21%	?	-13%	?	-24%
CCOC(=O)c1cc(CC)sc1NC(=O)COC(=O)C1CCC1	i	-1%	i	1%	-3%	-10%
N#CCc1ccc(OCCCN2CCC(C(O)(c3ccccc3)c3ccccc3)CC2)cc1	18µM*	21µM*	?	nt	nt	?
CCC1=C(c2ccc(C)cc2)S(=O)(=O)N=C1N1CCC(C(=O)NCCc2ccc(Cl)cc2)CC1	i	nt	15µM*	nt	nt	nt
Cc1onc(-c2ccccc2Cl)c1C(=O)Nc1cccc2cccnc12	12µM*	-26%	i	13%	8.2µM*	?
Cc1c(C(=S)Nc2ccccc2)cnn1-c1ccc([N+](=O)[O-])cc1	18µM*	-25%	?	nt	-1%	-30%
CCCc1ccc(-c2cc(NC(=O)CSc3n[nH]c(N)n3)n(-c3ccccc3)n2)cc1	i	0%[9.24 µM]	i	?	21µM*	?
CCOC(=O)c1cc(-c2ccccc2)n(CCCC(=O)Nc2cccc(Cl)c2C)c1C	i	nt	i	nt	nt	nt
c1ccc(NC2=NCCN2CCC2CCCC2)cc1	i	9%	i	-12%	1%	13%
Cc1cccc(C)c1OCC(=O)N=Nc1c(O)[nH]c2ccc(Br)cc12	?	19%	i	?	21µM*	9%
CSC1=NSC2=NC(=O)/C(=C/c3coc4ccccc4c3=O)C(=N)N12	?	-8%	i	-1%	?	-16%
COc1ccc(OC)c(CNC(=O)c2cc3c(=O)oc4ccc(C)cc4c3s2)c1	?	nt	i	nt	nt	nt
SMILES	KB-V1 cytotox	HT1080-NT tox	KB-3-1 tox	SW480 rereplic	MCF10A rereplic	HT1080 IDH1KD tx
CC(=O)c1ccc(NC(=O)CCn2cccn2)cc1	i	nt	i	nt	nt	nt
O=C(CCS(=O)(=O)c1ccc(Cl)cc1)NCCN1C(=O)S/C(=C\c2ccccc2F)C1=O	13µM*	-10%	i	3%	19%	-4%
Nc1nn(-c2ccccc2)c(N)c1N=Nc1ccccc1	5.8µM*	?	?	5.2µM*	5.8µM*	16µM*
COc1cccc(/C=N/NC(=O)c2cc(-c3ccccn3)nc3ccccc23)c1O	?	?	?	1.6µM*	-3%	?
COc1cc(C(=O)NNC(=O)CNC(=O)C2CCCCC2)ccc1OC(C)C	i	8%	i	2%	-1%	4%
O=c1[nH]c2ccccc2n1CCC1CCCCC1	18µM*	-14%	i	0%	?	?
Cc1ccc(NC(=O)C(OC(=O)c2ccc(C=O)cc2)c2ccccc2)cc1Cl (stereo not given)	i	?	i	?	-18%	23µM*
O=C(NCc1ccc(Cl)cc1)c1noc2c1CCCCC2	21µM*	-5%	i	?	-17%	2%
Cn1cccc1C(=O)N/N=C/c1c(Cl)cccc1Cl	i	1%	i	-7%	0%	0%
COCCCn1c(C2CCCCC2)nc2oc3cc(OC)ccc3c(=O)c2c1=O	23µM*	9%	?	6%	12%	15%
Clc1ccccc1Cc1cn2cc(-c3ccccc3)nc2s1	?	nt	i	nt	nt	nt
O=c1oc2cc(O)ccc2cc1-c1ccccc1	i	-14%	i	?	?	3%
CC(=O)Nc1ccccc1OCCCN1CCC(C(O)(c2ccccc2)c2ccccc2)CC1	?	?	i	nt	nt	?
Cc1cccn2c(=O)c(C(=O)NC3CCCCC3C)c(O)nc12 (stereo not given)	16µM*	-16%	?	10%	9%	?
